# DUSP3 inh: inhibitors of human VHR1 phosphatase (DUSP3); recombinant VHR phosphatase, pNPP absorbance; hit rate 0.52% among 290,000; inhibition, % at 13.3 µM; P51452; AID 1654; in the data active = inhibition above about 50%
# MazEF act: MazEF (E. coli) toxin RNase activation | FAM/BHQ RNA-DNA oligo cleavage fluorescence, 5 h | activation, % at 20 µM | hit rate 0.32% among 350,000 | AID 504720; in the data active = activation above about 50%
# Anthrax LF prot: anthrax lethal factor protease inhibition | P15917 | inhibition, % at 10 µM | multiplex microsphere protease cleavage assay, LF | hit rate 0.12% among 360,000; note: plate controls were buffer without enzyme for full effect and enzyme alone for no effect
# Target sequence (P15917 whole entry, looked up): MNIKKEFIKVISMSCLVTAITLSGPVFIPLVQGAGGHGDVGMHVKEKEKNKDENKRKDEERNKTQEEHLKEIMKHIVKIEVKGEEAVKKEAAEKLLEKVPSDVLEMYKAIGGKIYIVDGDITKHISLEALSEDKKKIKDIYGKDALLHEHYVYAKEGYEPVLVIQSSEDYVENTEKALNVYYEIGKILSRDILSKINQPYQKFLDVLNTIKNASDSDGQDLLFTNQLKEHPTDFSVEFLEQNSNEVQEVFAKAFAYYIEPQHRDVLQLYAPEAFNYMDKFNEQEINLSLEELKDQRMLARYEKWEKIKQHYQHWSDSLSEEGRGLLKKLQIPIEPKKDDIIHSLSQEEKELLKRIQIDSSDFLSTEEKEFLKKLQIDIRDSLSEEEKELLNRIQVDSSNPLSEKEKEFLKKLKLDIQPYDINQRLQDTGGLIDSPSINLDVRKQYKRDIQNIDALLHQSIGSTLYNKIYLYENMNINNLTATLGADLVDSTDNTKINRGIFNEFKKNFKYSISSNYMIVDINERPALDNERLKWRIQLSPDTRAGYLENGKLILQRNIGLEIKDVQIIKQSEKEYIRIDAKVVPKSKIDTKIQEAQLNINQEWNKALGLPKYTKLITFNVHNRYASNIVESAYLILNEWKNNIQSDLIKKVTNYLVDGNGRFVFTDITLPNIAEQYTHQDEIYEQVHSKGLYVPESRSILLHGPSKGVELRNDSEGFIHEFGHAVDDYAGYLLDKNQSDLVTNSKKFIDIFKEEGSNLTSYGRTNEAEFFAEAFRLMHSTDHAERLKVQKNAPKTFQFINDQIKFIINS
# Autofluor counter: flagged as autofluorescent in microsphere protease counterscreen; fluorescence intensity (concentration not given with the values); hit rate 3.1% among 360,000; compound autofluorescence counterscreen, microsphere flow cytometry; hits give high values; in the data active = fluorescence intensity above about 16000; inconclusive = no clear call, values can overlap the other calls
# BoNT-F LC inh: BoNT F light chain protease inhibition. inhibition, % at 10 µM. Multiplex microsphere protease cleavage assay, flow cytometry. hit rate 0.22% among 360,000; in the data active = inhibition above about 35%, passing the limit was not always enough; inconclusive = no clear call, values can overlap the other calls; note: plate controls were buffer without enzyme for full effect and enzyme alone for no effect
# BoNT A protease: BoNT A light chain protease inhibition. inhibition, % at 10 µM. hit rate 0.17% among 360,000. multiplex microsphere protease substrate cleavage, flow cytometry; note: plate controls were buffer without enzyme for full effect and enzyme alone for no effect
# Starred values were filed as active, the others as inactive; ? = inconclusive; nt = no result shown. Hits are enriched below; roughly 4.1% of the tested compounds scored in any of these assays. Cut-off read from the data, not from the text of the source, unless noted: active = inhibition above about 30%; inconclusive = no clear call, values can overlap the other calls; inactive = below that.
SMILES,DUSP3 inh,MazEF act,Anthrax LF prot,Autofluor counter,BoNT-F LC inh,BoNT A protease
NC(=O)c1ccccc1OCC(=O)N1CCCC1c1ccc2c(c1)OCCCO2 (stereo not drawn),nt,1,-4,6693,-1,-5
CNc1ccc(/C=C(\C#N)C(=O)Nc2ccccn2)cc1[N+](=O)[O-],12,141*,33*,5365,38*,1
CC(=O)N1CCN(c2ccc(NS(=O)(=O)c3ccc(C)cc3)cc2)CC1,26,9,-8,3903,-56,-4
OCC[C@@H]1C[C@H](O)[C@@H](O)[C@@]2(OCCCc3cc(Cl)ccc32)O1,nt,nt,0,6643,-7,0
O=c1sc(Nc2ccccc2)nc2ccsc12,26,3,-5,19370*,0,?
Cc1cc(CNC(=O)COC(=O)c2ccc(Cl)c(N)c2)cc(C)c1O,nt,3,1,4437,2,0
Cc1cnc(C(=O)OCC(=O)N2CC(C)CC(C)C2)cn1 (stereo not drawn),nt,-6,-7,4520,-4,0
CCOC(=O)c1cccc(NS(=O)(=O)c2c(C)[nH]c(C)c2C(=O)N2CCCC2)c1,-3,-30,-1,5756,-5,1
COc1ccc(CNC(=O)[C@H](C)NC(=O)[C@@H]2Cc3ccccc3CN2)cc1,-17,5,-2,5256,-3,-1
Nc1c(-c2cccs2)cnc2c(-c3ccc(F)cc3)cnn12,23,3,-5,3466,-19,-3
Cc1ccc(-c2nnc(SCC(=O)O)n2N)cc1,12,1,0,22439*,-1,?
O=C(CN1CCc2ccccc2C1)Nc1ccccc1N1CCCCCC1,0,-10,-3,23403*,-3,0
CC(Oc1ccc(F)cc1)C(=O)Nc1cc(Cl)ccc1-n1cncn1 (stereo not drawn),nt,5,-1,?,5,4
CCOc1ccc(CNC(=O)CCS(=O)(=O)c2ccc3c(c2)NC(=O)CO3)cc1OC,21,0,2,6480,-4,-1
O=P(OC1CCCCC1)(OC1CCCCC1)C(O)c1c(Cl)cccc1Cl (stereo not drawn),26,0,0,17127*,-5,-2
Cc1cc2oc(=O)cc(CN3CCCCCCC3)c2cc1Cl,nt,nt,-5,5552,-8,-1
CCOC(=O)CC(=O)CSc1nc2ccc(C)cc2cc1C#N,3,-62,-2,10174,3,6
CC(C)(C)SCCNS(=O)(=O)c1ccc2ccccc2c1,4,1,-4,23401*,-5,-2
CC(C)C1OC(CCc2ccccc2)Cc2[nH][nH]c(=O)c21 (stereo not drawn),nt,nt,-3,5653,1,0
COc1ccc(-c2nnc(SCC(=O)N3CCC(Cc4ccccc4)CC3)o2)cc1OC,21,3,-5,22436*,-3,0
CCCCN1C(=O)C(CC(=O)NCCCCc2ccccc2)CC(C(=O)N2CCCCCC2)=C1C (stereo not drawn),nt,nt,-5,5883,4,0
CCn1cnnc1SCC(=O)c1c(N)n(C2CC2)c(=O)[nH]c1=O,nt,-7,-3,5293,-1,2
Cn1cc([N+](=O)[O-])c(C(=O)Nc2ccn(Cc3c(F)c(F)cc(F)c3F)n2)n1,-14,-16,-2,23100*,3,?
COc1cc(C(=O)OCC(=O)Nc2cccc(S(=O)(=O)N3CCOCC3)c2)ccc1OCC(C)C,nt,-4,2,4457,3,2
COc1ccc(N2C(=O)NC(=O)/C(=C\c3cn(C)c4ccccc34)C2=O)cc1,16,290*,-2,4798,14,2
COc1ccccc1Cc1noc(COc2cccc(C)c2C)n1,-1,-12,-1,16962*,-10,-2
CCCCOc1ccc(-c2nc(SCC(N)=O)n[nH]2)cc1,-4,3,-4,20074*,-1,0
Cc1ccc(NC(=O)CCCN2C(=O)NC(C)(C)C2=O)cc1,nt,1,-6,3983,-1,0
COc1ccc(N2CCN(C(=O)CSc3nnc(NC(=O)C4CCC4)s3)CC2)cc1,20,0,1,4911,-2,-1
COc1ccc([C@H]2C(C(=O)O)=C[C@@H](CC3CCCC3)N2S(=O)(=O)c2ccc(C)cc2)cc1OC,nt,9,4,3802,1,1

# Assay outcomes deposited in PubChem by several laboratories.
